Results: PubChem BioAssay AID1839 (Johns Hopkins Ion Channel Center, 2009)
Hit rate of the full screen: of about 2,400 compounds, about 220 (9.2%) were called active. For the sample, actives were picked, then their nearest neighbours and some compounds at random. Unmarked numbers belong to inactive results.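 How the source made its calls: active means signal change above the mean of dofetilide-free buffer controls plus 3 SD, so a positive margin; inactive means the rest.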

experiment: nonspecific flux effects in parental CHO-K1, confirmation, counter-screen for hERG block protection project, cell-based, CHO-K1 parental line, FluxOR thallium flux (AID 1839); details: CHO-K1 parental cells, FluxOR thallium flux fluorescence; at 10 µM;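 further: compounds applied alone with no dofetilide to cells lacking hERG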

Row | Structure (SMILES) | signal change vs control minus 3*SD hit threshold (margin above threshold, higher = more increase)
1 | Cc1ccc(-n2ncc3c2CCCC3NC(=O)c2csnn2)cc1C (stereo not given) | -37.5%
2 | CCOc1ccc(C(=O)N(CN2CCCC2=O)c2ccc(C)cc2)cc1 | 7.5% (active)
3 | Cc1ccc(OCCC(=O)OC(C)C(=O)NC2CC2)cc1 (stereo not given) | -26.5%
4 | Cc1ccc(S(=O)(=O)c2nnn3c2nc(N2CCOCC2)c2ccccc23)c(C)c1 | -25.3%
5 | CCOC(=O)C1CCCCN1Cc1ccc(F)cc1 (stereo not given) | -18.3%
6 | O=c1c(-c2cccc3ccccc23)[n+]([O-])c2ccccc2n1O | -12.8%
7 | CCOc1cc(Br)c(C(=O)O)cc1OC | -30.9%
8 | CCc1nnc(NC(=O)CSc2nc(-c3ccccc3)cc(-c3ccc(OC)cc3)c2C#N)s1 | -33.2%
9 | Cc1ccc(-c2onc3ccc(Cl)cc23)cc1 | -25.3%
10 | O=C(NC(=S)Nc1cc(C(F)(F)F)ccc1Cl)c1ccccc1 | -22.9%
11 | Cc1ccc(C(=O)N/N=C(/CC(=O)c2cccs2)C(F)(F)F)cc1 | -22.1%
12 | CCCCNC(=O)N1CCCC(C(=O)c2cc(C)c(OC)c(C)c2)C1 (stereo not given) | -38%
13 | O=C(NC(=S)Nc1nc(-c2ccccc2)cs1)c1cncc(Br)c1 | -17.9%
14 | CCN(CC)C(=S)NC(=O)c1ccc(F)cc1 | -15.9%
15 | CCC1(c2ccc(Cl)cc2)NC(=S)N(c2ccc(C)cc2)N1 (stereo not given) | 18.9% (active)
16 | Cc1ccc(OCc2ccoc2C(=O)O)cc1C | -4.5%
17 | COc1ccc(-c2csc(NC(=S)NC(=O)c3cccs3)n2)cc1OC | -41.1%
18 | O=c1[nH]c(SCc2cccc(Cl)c2)nc2ccccc12 | -29.3%
19 | O=c1c2ccccc2[nH]c(=S)n1C1CCCCC1 | -31.6%
20 | COc1ccccc1C(=O)NNC(=O)C(=O)NC1CCCCC1 | 14.6% (active)
21 | Cc1ccccc1C(=O)Nc1nc(=S)ss1 | 9.5% (active)
22 | S=c1nc(C2CCCCC2)n(-c2ccccc2)[nH]1 | -0.7%
23 | Cc1ccc(-c2nc3ccc(Cl)cc3c(=O)n2O)cc1 | 38% (active)
24 | S=c1[nH]nc(-c2cccs2)n1/N=C/c1c(Cl)cccc1Cl | -17.3%
25 | Cc1cc([N+](=O)[O-])ccc1-c1ccc(C2Nc3ccccc3C(=O)N2O)o1 (stereo not given) | -18.3%

Row | Structure (SMILES) | signal change vs control minus 3*SD hit threshold (margin above threshold, higher = more increase)
26 | COc1cc(/C=C2/SC(=S)N(CC(=O)O)C2=O)ccc1OCC(=O)Nc1ccc(C)c(C)c1 | -34.3%
27 | Oc1c(Cl)cc(CN2CCCCC2)c2cccnc12 | -25.2%
28 | COc1ccccc1Cn1c(=S)[nH]c2ccc(Br)cc2c1=O | -15.7%
29 | C=CCn1c(O)c(N=NC(=S)Nc2ccc(OC)cc2)c2ccccc21 | -17.1%
30 | CC(=O)c1c(N)[nH]c(-c2ccccc2)nc1=S | -6.7%
31 | CC(NC(=O)NC1CCCCC1)c1ccccc1 (stereo not given) | -8.9%
32 | CCOC(=O)c1c(NS(=O)(=O)c2ccc(Br)cc2)sc2c1CCC2 | 32.6% (active)
33 | CCn1c(SC(C)C(=O)O)nc2sc3c(c2c1=O)CCC3 (stereo not given) | -5.9%
34 | CCOC(=O)C1CCCN(C(=O)CN2C(=O)c3ccccc3C2=O)C1 (stereo not given) | -35.1%
35 | CCOc1ccc2nc(/N=C/c3c(C)[nH]n(-c4ccccc4)c3=O)sc2c1 | 53.3% (active)
36 | Cc1ccnc(N2CCC(C(=O)Nc3ccc(Oc4ccccc4)cc3)CC2)n1 | -28.4%
37 | Cc1ccc2[nH]c(C(=O)O)c(-c3ccccc3)c2c1 | -18.6%
38 | C/C(CC(=O)Nc1ccccn1)=N\NC(=O)C(=O)Nc1cccc(Cl)c1C | -14.9%
39 | S=c1[nH]nc(CSc2nc3ccccc3s2)n1C1CCCCC1 | -26.3%
40 | Cc1nn(C)c(C(=O)NC(=S)Nc2ccc([N+](=O)[O-])cc2)c1Cl | -13.2%
41 | COC(=O)c1sccc1NC(=S)NCc1ccc(Cl)cc1 | -22.4%
42 | O=C1OCCC1Sc1nc2ccccc2c(=O)n1Cc1ccc(F)cc1 (stereo not given) | -13.7%
43 | Cc1sc2ncnc(SCC(=O)c3ccc(O)cc3O)c2c1C | -22.1%
44 | Cn1c(=O)c2sc3c(c2n(CC(=O)Nc2ccccc2)c1=O)COC(C)(C)C3 | -33%
45 | Cc1ccccc1Cc1c(C)nc2c(C(=O)NCc3ccc4c(c3)OCO4)cnn2c1C | -30.9%
46 | NC(=O)C1CCN(C(=O)CCC(=O)c2ccc(F)cc2)CC1 | -28.7%
47 | Cc1ccc(/C=C/C(=O)c2ccccc(=O)c2O)cc1C | -20.1%
48 | COc1ccccc1C(=O)NCc1ccc2c(c1)OCO2 | -31%
49 | CC(C)C1Cc2c(sc3[nH]c(=S)n(Cc4ccccc4)c(=O)c23)CO1 (stereo not given) | -10.8%
50 | CCN1C(=O)/C(=C/c2ccc(C)s2)NC1=S | 1.1% (active)

Row | Structure (SMILES) | signal change vs control minus 3*SD hit threshold (margin above threshold, higher = more increase)
51 | Cc1sc2nc[nH]c(=S)c2c1-c1ccccc1 | 9.4% (active)
52 | C=CCc1cccc(C2Nc3ccccc3C(=O)N2O)c1O (stereo not given) | -26.4%
53 | COC(=O)C1=NN(C(=O)c2cccc(Br)c2)C(O)(c2ccc(Cl)cc2)C1 (stereo not given) | 64.5% (active)
54 | COCCCn1c(=S)[nH]c2sc3c(c2c1=O)CCCC3 | 2.5% (active)
55 | C=CCN(CC=C)C(=S)NC(=O)/C=C/c1ccc(OC)cc1 | -19.8%
56 | Cc1nnc(NC(=O)C2CCCN(S(=O)(=O)c3ccccc3C(F)(F)F)C2)s1 (stereo not given) | -12.2%
57 | CCCn1c(=S)[nH]c2sc3c(c2c1=O)CCCC3 | 32.1% (active)
58 | Oc1c(Br)cc(Br)cc1C=Nc1cccc2ncccc12 | -0.4%
59 | COc1ccccc1/C=C1\SC(=S)N(NS(=O)(=O)c2ccc(C)cc2)C1=O | -41.8%
60 | Cc1cccc(N2CCN(C(=O)Cc3c(C(=O)O)[nH]c4ccc(Cl)cc34)CC2)c1C | -33.6%
61 | Cc1ccc(C(=O)NNc2cc(N3CCCC3)nc(N3CCCC3)n2)cc1 | -21.8%
62 | COC(=O)n1c(=S)oc2cc(Cl)ccc21 | -22.1%
63 | Cc1cc(NC(=O)CCCn2cnc([N+](=O)[O-])n2)no1 | -28.2%
64 | CC1(C)CC(NC(=O)c2ccc(Cl)cc2Cl)CC(C)(C)N1 | -35.9%
65 | COc1ccc(NC(=O)C(=O)NNC(=O)c2cccs2)c(OC)c1 | -7.2%
66 | O=c1c2ccccc2[nH]c(=S)n1CCc1ccccc1 | 5.9% (active)
67 | Cn1cc(/C=C2\SC(=O)NC2=S)c2ccccc21 | -27.6%
68 | O=C(O)CCCN1C(=O)C2C3c4ccccc4C(c4ccccc43)[C@@H]2C1=O (stereo not given in full) | -37.1%
69 | COc1cccc2sc(Nc3nc(-c4ccccn4)cs3)nc12 | -29.4%
70 | CC(Oc1ccc(Br)cc1)c1nc2c3ccccc3nc(=S)n2[nH]1 (stereo not given) | -25%
71 | S=c1[nH]nc(Nc2ccc(Cl)cc2)s1 | -36.9%
72 | C=CCn1c(=S)[nH]c2scc(-c3ccc(C)o3)c2c1=O | 27.1% (active)
73 | C=CCc1cc(Cl)ccc1OCCOCCN(C)C | -30%
74 | Cc1ccc(NC(=S)N2CCN(c3ccccc3F)CC2)c(C)c1 | -24.2%
75 | O=C1NCCN1Cc1ccccc1F | -30.6%

Row | Structure (SMILES) | signal change vs control minus 3*SD hit threshold (margin above threshold, higher = more increase)
76 | S=c1nc(Cc2ccccc2)[nH]c2ccccc12 | 36% (active)
77 | O=c1c2cc(Cl)ccc2nc(-c2ccccc2)n1O | -7.8%
78 | COc1ccc(S(=O)(=O)Nc2ccc(Cl)cn2)c(C)c1C | -32.2%
79 | Cc1cccc(NC(=S)N/N=C2\CC(C)(C)Oc3ccc(O)cc32)c1 | -19.7%
80 | CCc1nnc(NC(=O)c2c(C)nn(-c3ccccc3)c2Cl)s1 | -14.1%
81 | Cc1ccc2nsnc2c1S(=O)(=O)Nc1cccc2nsnc12 | -18.7%
82 | CCCc1cc(C(=O)NNC(=S)Nc2cccc(C)c2)cs1 | -32.4%
83 | CCc1ccc(NC(=S)Nc2cccc(OC)c2)cc1 | -32.4%
84 | CCOC(=O)N1CCN(C(=O)CCn2c(=S)[nH]c3ccsc3c2=O)CC1 | -14.4%
85 | O=C1OC(/C=C/c2ccc(Cl)cc2Cl)=NC/1=C\c1cccs1 | -32.3%
86 | Cn1c(=O)c(Sc2ccccc2)c(O)c2ccccc21 | -14.2%
87 | CCOc1ccccc1Nc1nc(-c2sc(C)nc2C)cs1 | -38.3%
88 | Cn1nc(C(F)(F)F)c(-c2ccc(Br)cc2)c1NC(=O)c1cccnc1 | -37.7%
89 | CCOC(=O)c1sc2nc(Cc3ccc(Cl)cc3)[nH]c(=S)c2c1C | -19.8%
90 | CCN(CC)c1ccc(NC(=S)NC(=O)c2cccs2)cc1 | -20.8%
91 | CCOC(=O)c1sc(NC(=S)NC(=O)c2ccco2)nc1C | -14.4%
92 | NC(=O)Cn1c2[n+](c3ccccc31)CC(O)CS2 (stereo not given) | -25.7%
93 | Cc1ccc(OCC(=O)NC(=S)Nc2ccc(Br)cn2)cc1 | -4.8%
94 | COc1ccc(OCC(=O)NNC(=O)C(=O)Nc2ccc(C)cc2)cc1 | -35.4%
95 | Cc1ccc(SCc2ccc(C(=O)N3CCCC3)cc2)cc1 | -17%
96 | CCc1cccc(C)c1NC(=O)C1=C(C(=O)O)CCCC1 | -33.6%
97 | Cn1cc([N+](=O)[O-])c(C(=O)NCc2cc3cc(Cl)ccc3[nH]2)n1 | -24.3%
98 | CCc1cc2c(=O)n(CCC(C)C)c(=S)[nH]c2s1 | 26.1% (active)
99 | CCOC(=O)C1=NN(C(=O)c2ccc(C)cc2)C(O)(c2ccc(Cl)cc2)C1 (stereo not given) | 50.6% (active)
100 | O=C(NC(=S)NCCc1ccccc1)c1cccc(Cl)c1 | -28.3%
